# In PubChem BioAssay AID990 (National Center for Advancing Translational Sciences (NCATS), 2007):
# The source made the active and inactive calls.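 The calls were made as follows: active = compound that made reporter-free parental cells show up as glowing objects under laser imaging, so likely a fluorescent false positive; inactive = the rest.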
# Experiment: Parental Cell Counter Screen Assay for Epigenetic Modulators
# Conditions: parental c127i cells, compound fluorescence imaging, 30 h
# Summary of the method: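 Fluorescent cells counted by laser-scanning imaging (objects 20–120 um) after washing. Counter screen uses untransfected murine c127i cells exposed to compound for 30 hours at 37 C, flagging intrinsically fluorescent compounds.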
row,Structure (SMILES),outcome
1,Cc1cc(NC(c2ccccn2)c2ccc3cccnc3c2O)no1 (configuration not stated),inactive
2,CN1C(=S)SC(c2ccccc2)N(C)C1c1ccccc1 (configuration not stated),inactive
3,COc1cccc(C(=O)NC(c2ccco2)c2cc(Cl)c3cccnc3c2O)c1 (configuration not stated),inactive
4,O=C(CSc1cccc2cccnc12)NCc1ccccc1,inactive
5,Oc1c(C(Nc2ccccn2)c2ccco2)cc(Cl)c2cccnc12 (configuration not stated),inactive
6,O=Nc1ccc(O)c2ncccc12,inactive
7,Cc1cc(C)n(-c2nc(N(C)C)nc(N(C)C)n2)n1,inactive
